# Test results from PubChem BioAssay (NCI).
# This is part of a sample that, as a whole, favours compounds with a hit. Of some 83,000 tested, about 20% had one in any assay.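 Results are percent growth after 48 hours of single-concentration exposure. 100 means growth as in untreated cells, lower positive values show inhibition; negative values down to -100 show cell death.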 A number with no mark means an inactive call. Calls of active or inactive are those of the source. How the source made its calls: active means growth percent below 10; inactive means the rest.
# Assays:
# Test in all cases: NCI-60 one-dose screen, 48 h (100 = growth as untreated, 0 = no growth, -100 = all killed)
# Conditions in all cases: 10 µM unless noted
# NCI-H23 lung = test system: NCI-H23 lung
# NCI-H226 lung = test system: NCI-H226 lung
# NCI-H322M lung = test system: NCI-H322M lung
# HOP-62 NSCLC = test system: HOP-62 NSCLC
# NCI-H460 lung = test system: NCI-H460 lung
# NCI-H522 lung = test system: NCI-H522 lung
# A549/ATCC NSCLC = test system: A549/ATCC NSCLC
# 786-0 renal = test system: 786-0 renal
# COLO 205 colon = test system: COLO 205 colon
# DU-145 prostate = test system: DU-145 prostate
# K-562 leukemia = test system: K-562 leukemia
# MALME-3M melanoma = test system: MALME-3M melanoma
# MDA-MB-231 breast = test system: MDA-MB-231 breast
# RXF 393 renal = test system: RXF 393 renal
# SF-268 CNS = test system: SF-268 CNS
# SF-295 CNS = test system: SF-295 CNS
# SF-539 CNS = test system: SF-539 CNS
# UACC-257 melanoma = test system: UACC-257 melanoma
# M14 melanoma = test system: M14 melanoma
Compound,growth (NCI-H23 lung),growth (NCI-H226 lung),growth (NCI-H322M lung),growth (HOP-62 NSCLC),growth (NCI-H460 lung),growth (NCI-H522 lung),growth (A549/ATCC NSCLC),growth (786-0 renal),growth (COLO 205 colon),growth (DU-145 prostate),growth (K-562 leukemia),growth (MALME-3M melanoma),growth (MDA-MB-231 breast),growth (RXF 393 renal),growth (SF-268 CNS),growth (SF-295 CNS),growth (SF-539 CNS),growth (UACC-257 melanoma),growth (M14 melanoma)
CN1CCN(Cc2ccc(NC(=O)c3cncc(C#Cc4cnc5ccc(NCCCO)nn45)c3)cc2C(F)(F)F)CC1,-52% (active),-10.1% (active),3.42% (active),-36.8% (active),-85.6% (active),-77.2% (active),5.6% (active),-58.9% (active),-78% (active),-16.5% (active),0.484% (active),-56.1% (active),12.2%,-89% (active),-44.4% (active),-12.1% (active),-78.1% (active),-43.8% (active),-91% (active)
Nc1nc(-c2cccc([N+](=O)[O-])c2)c(N=Nc2ccc(Br)cc2)s1,-65% (active),-39.2% (active),-25.4% (active),-68.1% (active),-61% (active),-48.6% (active),-20.3% (active),-96.4% (active),-2.36% (active),-41.2% (active),16.6%,-62% (active),-46.6% (active),-92.3% (active),26.2%,-65.4% (active),-98% (active),0.3% (active),-75.4% (active)
CCCn1cnc2c(c1=N)C(c1ccc(Cl)cc1)c1sc3c(CC)cccc3c1O2 (centres undefined),19.2%,57.7%,45.8%,31.1%,7.5% (active),-25.7% (active),30.4%,30%,-14.3% (active),13.7%,11.3%,55.6%,30.8%,-22.5% (active),45.4%,-12.8% (active),-19.7% (active),83.9%,2.63% (active)
COc1ccc(/C=C/C(=O)c2cccc(NC(=O)CSc3nc4ccccc4c(=O)n3-c3ccccc3)c2)cc1OC,106%,93.2%,105%,111%,100%,96.9%,91.5%,103%,123%,105%,89.9%,107%,97.3%,97.7%,94.6%,103%,101%,110%,102%
c1cn2c(ccc3nc(-c4cn[nH]c4)c4c(c32)CCCC4)n1,69.2%,73.6%,75.8%,71.8%,43.9%,62.8%,62.5%,55.3%,95.5%,52%,85.6%,29%,77.1%,43.6%,77.5%,42.6%,63.9%,63.5%,32.1%
C=C=COc1cccc(/C(N)=N/C(N)=N/c2nc3ccccc3s2)c1,75.9%,83.7%,103%,101%,93.9%,97%,104%,90.3%,112%,101%,23.5%,93%,76.2%,104%,78.1%,110%,70.4%,104%,67.9%
Clc1ccc(N/N=c2/oc3ccccc3cc2-c2cc3ccccc3[nH]2)cc1,64.4%,77.7%,78.6%,75.9%,85.2%,77.1%,76.2%,87.7%,95.8%,88.6%,67%,55.3%,67.1%,76%,85.1%,71%,87.3%,84.1%,66.5%
CN(C)CCCOc1ccc2c(c1)CN(C(=O)c1cc(C(=O)N3Cc4cccc(F)c4C3)ccc1O)C2,102%,97.2%,105%,120%,105%,97.7%,101%,108%,109%,94.9%,88.8%,103%,103%,93.3%,100%,100%,91%,108%,106%
C[C@@H]1C[C@H]2C(=O)O[C@@H](C)C(NC(=O)[C@H](Cc3cc(F)cc(F)c3)NC(=O)Nc3ccc(Cl)cc3F)C(=O)N3CCC[C@H]3C(=O)N3CCCC[C@H]3C(=O)N[C@@H](CO)C(=O)N2C1 (some centres undefined),37.9%,-4.63% (active),48.6%,33.4%,14.5%,19.4%,26.2%,42.2%,-23% (active),26.2%,23.6%,46.3%,35.2%,-10.3% (active),31.7%,20%,36.2%,15.8%,20.7%
Cn1cc(-c2nc(N)nnc2-c2c[nH]c3ccc(Br)cc23)c2cc(Br)ccc21,48.7%,79.9%,68.4%,59.6%,17.3%,11.6%,49.7%,51.1%,36.3%,64.8%,12.2%,43%,62.5%,39.8%,61.3%,11.7%,43.8%,82.9%,20.7%
CC(O)c1cc2ccccc2c(=O)o1 (centres undefined),99.8%,89.2%,103%,105%,104%,98.6%,102%,101%,112%,110%,101%,98.2%,103%,129%,98.3%,97.7%,95.2%,96.7%,107%
CCO/C=N/C1=C(C#N)C(c2ccc(OC)cc2)c2sc3c(C)cccc3c2O1 (centres undefined),25.4%,57%,45.7%,40.8%,9.13% (active),-3.87% (active),27.3%,40.8%,16.1%,22%,12.6%,60.6%,27.5%,-23.9% (active),54.1%,1.06% (active),-11.6% (active),88.7%,5.22% (active)
N/C(=N\C(N)=N\c1nc2ccccc2s1)c1cccc(F)c1,76.5% [5 µM],90.8% [5 µM],92.6% [5 µM],81.1% [5 µM],88.7% [5 µM],94.5% [5 µM],75.9% [5 µM],107% [5 µM],106% [5 µM],104% [5 µM],89.2% [5 µM],91.5% [5 µM],78.7% [5 µM],122% [5 µM],99.1% [5 µM],87.8% [5 µM],100% [5 µM],104% [5 µM],98.4% [5 µM]
COc1ccc(-n2c(SCc3nnc(NC(=O)c4ccc(Br)cc4)s3)nc3cc(OC)c(OC)cc3c2=O)cc1,92.5%,74%,85.5%,92.3%,93.5%,89.2%,102%,105%,104%,89.4%,100%,92.2%,87.9%,104%,86.4%,93.2%,92.9%,101%,92.5%
c1n[nH]cc1-c1nc2ccc3[nH]ncc3c2c2c1CCCC2,19%,29.1%,31.1%,14.7%,9.2% (active),2.99% (active),15.7%,16.9%,8.98% (active),20.4%,33.9%,11.5%,49.1%,-51.4% (active),27%,29.5%,11%,37.1%,7.13% (active)
COC(=O)c1[nH]nc2c1C1(C(=O)c3cccc4cccc1c34)C(C#N)=C(N)O2 (centres undefined),95%,91.8%,94.1%,97.5%,105%,100%,98.2%,99.5%,110%,104%,91.2%,103%,91.4%,93.5%,84.1%,104%,101%,103%,108%
